In PubChem BioAssay (Tox21):
Where “and” joins values, the source holds several entries; their conditions need not be identical. Equal values may be shown once. More than one record can exist for a structure, and the calls need not agree. Calls of active or inactive are those of the source. Entries that show only a call come without a potency. Unless noted, calls come from the whole dose curve.

Molecular target: Estrogen receptor (Homo sapiens) (UniProt P03372)
Experiment: qHTS assay to identify small molecule antagonists of the estrogen receptor alpha (ER-alpha) signaling pathway (AID 743069; active = well fitted curve in the direction sought with a large enough effect in the signal ratio in the repeat runs, not every such curve was filed as active; inconclusive = weak or mixed curves, or effect the other way; inactive = no such curve, though single readings can be large or run the other way; the % refers to the signal ratio)
Conditions: HEK293 ER-alpha-UAS-bla, beta-lactamase ratio, antagonist mode; series mostly up to 69.4 µM
Summary of the method: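 Antagonist mode: compounds in DMSO were co-added with 17beta-estradiol to ER-alpha-bla HEK293 cells (2% charcoal-stripped serum) and left 18 h at 37C. Reporter inhibition was measured as FRET fluorescence after 2 h LiveBLAzer substrate at room temperature.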
Potency is the fitted concentration of half-maximal effect.

Estrogen receptor (Homo sapiens), sequence (P03372 whole entry, looked up): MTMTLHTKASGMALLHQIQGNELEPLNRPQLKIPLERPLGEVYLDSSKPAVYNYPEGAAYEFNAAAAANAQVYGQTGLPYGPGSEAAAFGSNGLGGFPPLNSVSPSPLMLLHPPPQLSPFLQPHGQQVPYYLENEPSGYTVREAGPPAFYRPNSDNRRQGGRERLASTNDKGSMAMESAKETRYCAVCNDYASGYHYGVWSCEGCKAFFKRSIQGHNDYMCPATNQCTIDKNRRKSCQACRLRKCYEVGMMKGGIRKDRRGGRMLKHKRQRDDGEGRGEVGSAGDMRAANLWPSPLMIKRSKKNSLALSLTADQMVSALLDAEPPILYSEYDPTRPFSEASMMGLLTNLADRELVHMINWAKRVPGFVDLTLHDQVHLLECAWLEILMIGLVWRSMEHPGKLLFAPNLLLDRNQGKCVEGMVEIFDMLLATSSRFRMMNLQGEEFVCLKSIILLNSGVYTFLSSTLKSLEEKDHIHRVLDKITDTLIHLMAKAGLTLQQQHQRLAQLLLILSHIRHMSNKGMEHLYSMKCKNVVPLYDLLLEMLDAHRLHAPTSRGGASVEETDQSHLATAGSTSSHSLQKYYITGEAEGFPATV

| SMILES | Potency |
| --- | --- |
| CC1=C(/C=C/C(C)=C/C=C/C(C)=C/CO)C(C)(C)CCC1 | inactive |
| CCOC(=O)/C=C\C(=O)OCC | inactive |
| CCCCCC/C=C/CCCCCCCC(=O)O | inactive |
| CCCCC/C=C\C/C=C\CCCCCCCC(=O)OC | inactive |
| CCCCCCOC(C)=O | inactive |
| CC(C)(C)C1CCC(O)CC1 (centres undefined) | inactive |
| NCc1cccc(CN)c1 | inactive |
| OCC1CCCO1 (centres undefined) | inactive |
| C=C(C)C(=O)OCCC[Si](OC)(OC)OC | inactive |
| O=[N+]([O-])c1cc(N(CCO)CCO)ccc1NCCO | inactive |
| CC1=CC[C@H]2C[C@@H]1C2(C)C | inactive |
| CCCCC(CC)C(=O)OCCOCCOCCOC(=O)C(CC)CCCC (centres undefined) | inactive |
| O=C(c1cc(O)c(O)c(O)c1)c1ccc(O)c(O)c1O | inactive |
| Oc1ccc(OCc2ccccc2)cc1 | inactive |
| CC(C)(C)C(=O)C1C(=O)c2ccccc2C1=O | 54.4 µM [inconclusive] (active) and 54.9 µM [inconclusive] (active) |
| O=C1O[C@H](CO)[C@@H](O)[C@H](O)[C@H]1O | inactive |
| O=c1c(-c2ccc(O)cc2)coc2cc(O)ccc12 | inactive |
| Oc1c(Cl)cc(Cl)c(Cl)c1Cl | 34 µM [inconclusive] (active) |
| CCC(=O)O | inactive |

System: not listed separately
Experiment: qHTS assay to identify small molecule antagonists of the estrogen receptor alpha (ER-alpha) signaling pathway - cell viability counter screen (AID 743074);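 note: HEK293 cells carrying ER-alpha-UAS-bla reporter stimulated with 17beta-estradiol; nearly all actives have a fitted effect of over 45% in size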
Conditions: ERalpha-bla HEK293 viability, CellTiter-Glo luminescence, 18 h; series mostly up to 69.4 µM

| SMILES | Potency |
| --- | --- |
| CC1=C(/C=C/C(C)=C/C=C/C(C)=C/CO)C(C)(C)CCC1 | inactive |
| O=C1N=C(O)CN1/N=C/c1ccc(-c2ccc([N+](=O)[O-])cc2)o1 | inactive |
| CCOC(=O)/C=C\C(=O)OCC | inactive |
| CC1CC(OC(=O)c2ccccc2O)CC(C)(C)C1 (centres undefined) | inactive |
| CCCCCC/C=C/CCCCCCCC(=O)O | inactive |
| CCCCC/C=C\C/C=C\CCCCCCCC(=O)OC | inactive |
| CCCCCCOC(C)=O | inactive |
| CC(C)(C)C1CCC(O)CC1 (centres undefined) | inactive |
| CC(=O)[C@@]1(O)CC[C@H]2[C@@H]3CCC4=CC(=O)CC[C@]4(C)[C@H]3CC[C@@]21C | inactive |
| CCCCCCCCCC(=O)O | inactive |
| NCc1cccc(CN)c1 | inactive |
| CC(C)n1c(/C=C/[C@@H](O)C[C@@H](O)CC(=O)O)c(-c2ccc(F)cc2)c2ccccc21 | inactive |
| CCCCC(CC)COC(=O)CCCCCCCC(=O)OCC(CC)CCCC (centres undefined) | inactive |
| OCC1CCCO1 (centres undefined) | inactive |
| CCOC(=O)C1OC1c1ccccc1 (centres undefined) | inactive |
| C=C(C)C(=O)OCCC[Si](OC)(OC)OC | inactive |
| O=[N+]([O-])c1cc(N(CCO)CCO)ccc1NCCO | inactive |
| CC1=CC[C@H]2C[C@@H]1C2(C)C | inactive |

| SMILES | Potency |
| --- | --- |
| C/C=C(C)/C=C/C=C(C)C | inactive |
| C=C1CC[C@H](O)CC1=C/C=C1\CCC[C@]2(C)[C@@H]([C@H](C)/C=C/[C@H](C)C(C)C)CC[C@@H]12 | 54.5 µM (active) and 54.9 µM (active) |
| CCCCC(CC)C(=O)OCCOCCOCCOC(=O)C(CC)CCCC (centres undefined) | inactive |
| Oc1ccc2ccccc2c1 | inactive |
| CCCCCCCCCCC=CC1CC(=O)OC1=O (centres undefined) | inactive |
| C[C@@H]1O[C@@H](OC[C@H]2O[C@@H](Oc3c(-c4ccc(O)c(O)c4)oc4cc(O)cc(O)c4c3=O)[C@H](O)[C@@H](O)[C@@H]2O)[C@H](O)[C@H](O)[C@H]1O | inactive |
| O=C(c1cc(O)c(O)c(O)c1)c1ccc(O)c(O)c1O | inactive |
| Oc1ccc(OCc2ccccc2)cc1 | inactive |
| Cc1cc(Cc2ccc(N)c(C)c2)ccc1N | inactive |
| CNC[C@H](O)[C@@H](O)[C@H](O)[C@H](O)CO | inactive |
| CC(C)(C)C(=O)C1C(=O)c2ccccc2C1=O | inactive |
| Nc1nc2ncc(CNc3ccc(C(=O)N[C@@H](CCC(=O)O)C(=O)O)cc3)nc2c(=O)[nH]1 | inactive |
| CCCCCCCCCCCCN | inactive and 54.9 µM (active) |
| Cc1cc(NS(=O)(=O)c2ccc(N)cc2)no1 | inactive |
| O=C1O[C@H](CO)[C@@H](O)[C@H](O)[C@H]1O | inactive |
| Oc1c(Cl)cc(Cl)c(Cl)c1Cl | 53.8 µM (active) |
| CCC(=O)O | inactive |
